The nature of test [1]: NCI Yeast Anticancer Drug Screen. Data for the rad50 strain (AID 155).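 Further: 0% = growth of vehicle-only cultures of the same strain.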 The following applies: S. cerevisiae rad50 strain growth inhibition, hits give high values. An outline of the steps:
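DNA repair mutant yeast, compound exposure, growth read-out; inhibition is taken relative to vehicle.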

Test [2] can be described thus: NCI Yeast Anticancer Drug Screen. Data for the mec2-1 strain (AID 157). The conditions noted are these: S. cerevisiae mec2-1 strain, hits give high values. An outline of the steps: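 Yeast mec2-1 mutant treated with compound. Readout: growth inhibition vs vehicle controls.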
A short description of test [3]: NCI Yeast Anticancer Drug Screen. Data for the sgs1 mgt1 strain (AID 161).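 Further: 0% = growth of cultures given vehicle only.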 The following applies: S. cerevisiae sgs1 mgt1 strain, hits give high values. An outline of the steps: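 Genetically altered yeast, compound exposure, growth inhibition relative to vehicle.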
Test [4] can be described thus: NCI Yeast Anticancer Drug Screen. Data for the cln2 rad14 strain (AID 165).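 Further: 0% = growth equal to vehicle treated cultures.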 The following applies: S. cerevisiae cln2 rad14 strain, hits give high values. An outline of the steps:
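cln2 rad14 yeast strain; compound exposure; growth inhibition read vs vehicle controls.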

The nature of test [5]: NCI Yeast Anticancer Drug Screen. Data for the bub3 strain (AID 167). The conditions noted are these: S. cerevisiae bub3 mutant strain, hits give high values. An outline of the steps: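 In this screen, a yeast mutant lacking normal mitotic checkpoint function is challenged with compound. Relative growth versus vehicle gives the inhibition value.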
Test [6] can be described thus: NCI Yeast Anticancer Drug Screen. Data for the mlh1 rad18 strain (AID 175). The following applies: S. cerevisiae mlh1 rad18 strain growth inhibition, hits give high values. The method, boiled down:
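Yeast w/ defined DNA-repair lesions; compound exposure; growth vs vehicle controls → % inhibition.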

Setting [7] is: at 5.0 µM (retest, dose inferred, filed as 0.5).
Setting [8] is: at 50.0 µM (retest, dose inferred, filed as 5.0).

Compounds without any hit were thinned out: in the full panel of roughly 79,000, 15% have a hit. A number with no mark means an inactive call. Calls of active or inactive are those of the source. No stated cut-off is given here; in the data, active means growth inhibition above about 70%; inactive means the rest.

Turning to `CCN(CC)CCOc1ccc(/C(C#N)=C/c2ccc(C(F)(F)F)cc2)cc1`, the growth inhibition was 36% in test [1] (setting [7]); 96% (active) in test [1] (setting [8]); 75.5% (active) in test [1] (at 50.0 µM); 34% in test [2] (setting [7]); 99% (active) in test [2] (setting [8]); 48.6% in test [2] (at 50.0 µM). For the same compound, the growth inhibition was 65% in test [3] (setting [7]); 98% (active) in test [3] (setting [8]); 90.5% (active) in test [3] (at 50.0 µM); 48% in test [4] (setting [7]); 90% (active) in test [4] (setting [8]); 69.3% in test [4] (at 50.0 µM). Moreover, the growth inhibition was 54% in test [5] (setting [7]); 98% (active) in test [5] (setting [8]); 54.1% in test [5] (at 50.0 µM); 38% in test [6] (setting [7]); 99% (active) in test [6] (setting [8]); 90.8% (active) in test [6] (at 50.0 µM).
Consider `Cc1c(C)c2cc3c(=O)ccoc3c(C)c2oc1=O`, for which the growth inhibition is 32% in test [1] (setting [7]); 76% (active) in test [1] (setting [8]); 48.1% in test [1] (at 50.0 µM); 1% in test [2] (setting [7]); 38% in test [2] (setting [8]); 19.6% in test [2] (at 50.0 µM). The growth inhibition is -11% in test [3] (setting [7]); 21% in test [3] (setting [8]); 30.5% in test [3] (at 50.0 µM); 8% in test [4] (setting [7]); 45% in test [4] (setting [8]); 42% in test [4] (at 50.0 µM). In addition, the growth inhibition was -1% in test [5] (setting [7]); 52% in test [5] (setting [8]); 30.4% in test [5] (at 50.0 µM); -11% in test [6] (setting [7]); 68% in test [6] (setting [8]); 69.6% in test [6] (at 50.0 µM).
For `Nc1ccccc1OCC(O)CN1CCN(Cc2ccccc2)CC1` (stereo not given), the growth inhibition was -7% in test [1] (setting [7]); 23% in test [1] (setting [8]); 72.1% (active) in test [1] (at 50.0 µM); -4% in test [2] (setting [7]); 15% in test [2] (setting [8]); 41% in test [2] (at 50.0 µM). Also, the growth inhibition is -11% in test [3] (setting [7]); 42% in test [3] (setting [8]); 75.6% (active) in test [3] (at 50.0 µM); -4% in test [4] (setting [7]); 17% in test [4] (setting [8]); 16% in test [4] (at 50.0 µM). Moreover, the growth inhibition in test [5] (setting [7]) is -1%; in test [5] (setting [8]) it was 9%; in test [5] (at 50.0 µM), 23.9%; in test [6] (setting [7]), 14%; in test [6] (setting [8]), 55%; in test [6] (at 50.0 µM), 22.5%.
As for `CC(C)C(C)OC(=O)Nc1cccc(O)c1` (stereo not given), the growth inhibition in test [1] (setting [7]) was -142%; in test [1] (setting [8]) it was -141%; in test [1] (at 50.0 µM), 35.3%; in test [2] (setting [7]) it was -48%; in test [2] (setting [8]) it was -53%; in test [2] (at 50.0 µM), 3.15%. In addition, the growth inhibition in test [3] (setting [7]) is -66%; in test [3] (setting [8]), -48%; in test [3] (at 50.0 µM) it was 18.1%; in test [4] (setting [7]), -50%; in test [4] (setting [8]), -54%; in test [4] (at 50.0 µM) it was 46.5%. The growth inhibition in test [5] (setting [7]) was -67%; in test [5] (setting [8]), -74%; in test [5] (at 50.0 µM) it was 2.3%; in test [6] (setting [7]), -144%; in test [6] (setting [8]) it was -102%; in test [6] (at 50.0 µM) it was 18.4%.
With `O=[N+]([O-])c1cc(CN(CCO)CCO)c(O)c2ncccc12`, the growth inhibition in test [1] (setting [7]) was 99% (active); in test [1] (setting [8]) it was 99% (active); in test [1] (at 50.0 µM) it was 99.1% (active); in test [2] (setting [7]), 98% (active); in test [2] (setting [8]), 100% (active); in test [2] (at 50.0 µM), 94% (active). Moreover, the growth inhibition is 96% (active) in test [3] (setting [7]); 100% (active) in test [3] (setting [8]); 99% (active) in test [3] (at 50.0 µM); 97% (active) in test [4] (setting [7]); 99% (active) in test [4] (setting [8]); 91.3% (active) in test [4] (at 50.0 µM). Besides, the growth inhibition in test [5] (setting [7]) was 95% (active); in test [5] (setting [8]), 99% (active); in test [5] (at 50.0 µM) it was 95.7% (active); in test [6] (setting [7]), 96% (active); in test [6] (setting [8]), 99% (active); in test [6] (at 50.0 µM) it was 97.2% (active).
Regarding `Clc1ccc2c(NCCCCCCNc3ccnc4cc(Cl)ccc34)ccnc2c1`, the growth inhibition in test [1] (setting [7]) is 2%; in test [1] (setting [8]), 90% (active); in test [1] (at 50.0 µM), 65.9%; in test [2] (setting [7]), -3%; in test [2] (setting [8]), 98% (active); in test [2] (at 50.0 µM) it was 92.4% (active). The growth inhibition in test [3] (setting [7]) is -10%; in test [3] (setting [8]), 95% (active); in test [3] (at 50.0 µM) it was 87.5% (active); in test [4] (setting [7]) it was -2%; in test [4] (setting [8]), 75% (active); in test [4] (at 50.0 µM) it was 72.4% (active). For the same compound, the growth inhibition is -11% in test [5] (setting [7]); 92% (active) in test [5] (setting [8]); 81.1% (active) in test [5] (at 50.0 µM); 12% in test [6] (setting [7]); 97% (active) in test [6] (setting [8]); 95.8% (active) in test [6] (at 50.0 µM).
Regarding `NC(=S)N/N=C/c1ccc(Cl)s1`, the growth inhibition was -5% in test [1] (setting [7]); 80% (active) in test [1] (setting [8]); 87.2% (active) in test [1] (at 50.0 µM); -8% in test [2] (setting [7]); 29% in test [2] (setting [8]); 47.5% in test [2] (at 50.0 µM). Further, the growth inhibition in test [3] (setting [7]) is -5%; in test [3] (setting [8]), 36%; in test [3] (at 50.0 µM), 67.6%; in test [4] (setting [7]) it was -17%; in test [4] (setting [8]), 9%; in test [4] (at 50.0 µM), 11.7%. Besides, the growth inhibition in test [5] (setting [7]) was -5%; in test [5] (setting [8]) it was 62%; in test [5] (at 50.0 µM), 57.5%; in test [6] (setting [7]) it was -6%; in test [6] (setting [8]), 44%; in test [6] (at 50.0 µM), 87% (active).
On to `CC(C(=O)O)c1c(-c2ccccc2)ccc2ccccc12` (stereo not given), for which the growth inhibition is 37% in test [1] (setting [7]); 3% in test [1] (setting [8]); 38.9% in test [1] (at 50.0 µM); 22% in test [2] (setting [7]); 4% in test [2] (setting [8]); 51.1% in test [2] (at 50.0 µM). Also, the growth inhibition in test [3] (setting [7]) is 2%; in test [3] (setting [8]), 32%; in test [3] (at 50.0 µM), 51.5%; in test [4] (setting [7]), -8%; in test [4] (setting [8]), 12%; in test [4] (at 50.0 µM) it was 52.1%. Besides, the growth inhibition in test [5] (setting [7]) is 6%; in test [5] (setting [8]), 14%; in test [5] (at 50.0 µM) it was 38.9%; in test [6] (setting [7]) it was 5%; in test [6] (setting [8]) it was 24%; in test [6] (at 50.0 µM), 63.6%.
Consider `COc1ccc2c(c1)CCc1c-2ccc(C)c1CCC(=O)O`, for which the growth inhibition was 5% in test [1] (setting [7]); 99% (active) in test [1] (setting [8]); 72.2% (active) in test [1] (at 50.0 µM); 21% in test [2] (setting [7]); 100% (active) in test [2] (setting [8]); 63.8% in test [2] (at 50.0 µM). Moreover, the growth inhibition is 19% in test [3] (setting [7]); 99% (active) in test [3] (setting [8]); 63.9% in test [3] (at 50.0 µM); -3% in test [4] (setting [7]); 99% (active) in test [4] (setting [8]); 74.2% (active) in test [4] (at 50.0 µM). Moreover, the growth inhibition in test [5] (setting [7]) was 10%; in test [5] (setting [8]), 99% (active); in test [5] (at 50.0 µM), 60.2%; in test [6] (setting [7]), 22%; in test [6] (setting [8]), 100% (active); in test [6] (at 50.0 µM), 90% (active).
`NC(=Nc1cc2ccccc2c2ccccc12)/N=C(/N)Nc1cc2ccccc2c2ccccc12`: the growth inhibition in test [1] (setting [7]) is 99% (active); in test [1] (setting [8]), 97% (active); in test [1] (at 50.0 µM), 60.6%; in test [2] (setting [7]) it was 100% (active); in test [2] (setting [8]), 99% (active); in test [2] (at 50.0 µM), 56.2%. Besides, the growth inhibition in test [3] (setting [7]) was 99% (active); in test [3] (setting [8]) it was 98% (active); in test [3] (at 50.0 µM), 51.1%; in test [4] (setting [7]), 99% (active); in test [4] (setting [8]), 98% (active); in test [4] (at 50.0 µM) it was 50.8%. The growth inhibition is 99% (active) in test [5] (setting [7]); 98% (active) in test [5] (setting [8]); 60% in test [5] (at 50.0 µM); 99% (active) in test [6] (setting [7]); 98% (active) in test [6] (setting [8]); 51.7% in test [6] (at 50.0 µM).

These data come from PubChem BioAssay (NCI).
